{"source": "PubChem BioAssay (NCATS)", "note": "Records with an inconclusive call do not appear. Entries that show only a call come without a potency. Activity calls are given as the source filed them. Calls follow the shape of the dose curve; as a rule, active = well fitted cell-killing curve with a large enough effect; inconclusive = small, poorly fitted or top-dose-only effect; inactive = flat fitted curve, though single readings scatter. Potency is read from the fitted curve at half-maximal effect."}
{"experiment": "Cell Viability - LYMP1-002 - Assay at 40 hr (AID 994); also: nearly all actives have a fitted effect of over 60% in size", "conditions": "LYMP1-002 lymphoblastoid cell viability; series mostly up to 92.2 µM", "excerpt": "NIH Chemical Genomics Center [NCGC]\nNIH Molecular Libraries Screening Centers Network [MLSCN]\nNational Institutes of Environmental Health Sciences [NIEHS]\nNational Toxicology Program [NTP]\nWe have developed a 1536-well cell-based assay for quantitative high throughput screening (qHTS) against a number of cell lines to determine in vitro cytotoxicity of small molecules. This particular assay uses a human lymphoblastoid cell line (LYMP1-002) purchased from Coriell Institute for Medical Research.\nNCGC Assay Protocol Summary:\nThe CellTiter-Glo luminescent cell viability assay (Promega) is a homogeneous method to measure the number of viable cells in culture. The end point readout of this assay is based on quantitation of intracellular ATP, an indicator of metabolic activity, using the luciferase reaction. Luciferase catalyzes the oxidation of beetle Luciferin to oxyluciferin and light in the presence of ATP. The luminescent signal is proportional to amount of ATP present.\nUsing the CellTiter-Glo luminescent cell viability assay, the amount of cellular ATP was measured in the lymphoblastoid cell line with complete culture medium following compound treatment for 40 hours. The assay was performed in opaque white Kalypsys 1536-well plates. In the screen, tetraoctylammonium bromide was used as positive control. Library compounds were measured for their ability to cause acute toxicity in the cell line, as reflected by a decrease in intracellular ATP levels, in a concentration-dependent manner. […] AC50 values were determined from concentration-response data modeled with the standard Hill equation.\nqHTS protocol for CellTiter Glo lymphoblastoid cellular assay\n[Step] [Parameter] [Value] [Description]\n1. Reagent; 5 uL; 2500 lymphoblastoid cells/well\n2. Time; 5 hr; 37 C incubation\n4. Controls; 23 nL; Tetraoctylammonium bromide 6.4pM to 92 uM\n5. Time; 40 hr; 37 C incubation\n6. Reagent; 5 uL; CellTiter Glo reagent\n7. Time; 30 min; Room Temperature\n8. Detection; Luminescence; Viewlux plate reader\nKeywords: cell viability, cytotoxicity, lymphoblastoid cell line, luminescence, NTPHTS, NTPHTS_NCGC, NIEHS, DSSTox, MLSMR, MLSCN, NIH Roadmap, qHTS, NCGC"}
{"smiles": "CCCCC(CC)COC(=O)c1ccccc1C(=O)O", "note": "(stereo not given)", "Potency": "inactive"}
{"smiles": "O=C(NO)c1ccccc1", "Potency": "inactive"}
{"smiles": "O=C(c1ccccc1)c1ccccc1", "Potency": "inactive"}
{"smiles": "Brc1ccccc1-c1ccccc1", "Potency": "inactive"}
{"smiles": "CC(=O)OC/C=C(C)/C=C/C=C(C)/C=C/C1=C(C)CCCC1(C)C", "Potency": "inactive"}
{"smiles": "CCCC(=O)c1cc(O)c(O)cc1O", "Potency": "inactive"}
{"smiles": "Oc1ccccc1", "Potency": "inactive"}
{"smiles": "OCc1c[nH]c2ccccc12", "Potency": "inactive"}
{"smiles": "c1ccc2occc2c1", "Potency": "inactive"}
{"smiles": "COc1cc(C=O)ccc1O", "Potency": "inactive"}
{"smiles": "Cc1cc(C(C)(C)C)c(O)c(C(C)(C)C)c1", "Potency": "inactive"}
{"smiles": "O=C(Oc1ccccc1)c1ccccc1O", "Potency": "inactive"}
{"smiles": "CC(C)(c1ccc(O)cc1)c1ccc(O)cc1", "Potency": "inactive"}
{"smiles": "Nc1ccc(O)cc1", "Potency": "50.1 µM (active)"}
{"smiles": "CC(C)C(C)(C)C(C)(C)C(C)(C)S", "Potency": "inactive"}
{"smiles": "Nc1cccc2c(N)cccc12", "Potency": "inactive"}
{"smiles": "Nc1c2ccccc2nc2ccccc12", "Potency": "12.6 µM (active)"}
{"smiles": "C1=CC2C3C=CC(C3)C2C1", "note": "(stereo not given)", "Potency": "inactive"}
{"smiles": "CCCCCCCCCCCCCCCC[n+]1ccccc1", "Potency": "7.94 µM (active)"}
{"smiles": "Cc1ccc(O)cc1", "Potency": "inactive"}
